Assay [1] in a line: qHTS assay to identify small molecule agonists of the estrogen receptor alpha (ER-alpha) signaling pathway in the presence of an antagonist - cell viability counter screen (AID 1259386).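 Note: series mostly up to about 92 µM; cells exposed to compounds for 22 h at 37 °C before the viability read; nearly all actives have a fitted effect of over 30% in size.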 Summed up:
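Cells are starved of estrogens for 5 days in charcoal-stripped serum, seeded for 24hr and co-treated with ICI-182,780 (10.0nM final) and test compounds. After 22hr at 37C, viability is read as CellTiter-Fluor fluorescence.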

Assay [2] addresses Progesterone receptor (Homo sapiens) (UniProt P06401). Kind of assay: qHTS assay to identify small molecule agonists of the progesterone receptor (PR) signaling pathway (AID 1346784; calls by dose curve; note: nearly all actives have a fitted effect of over 30% in size). Summed up:
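Using charcoal-stripped serum (2%) to limit endogenous steroids, PR-UAS-bla HEK 293T cells received compounds for 16 hr at 37C after 6 hr plating; beta-lactamase FRET fluorescence was recorded following 2 hr substrate loading at room temperature.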

The target is the same in assay [3]. The assay can be described thus: qHTS assay to identify small molecule antagonists of the progesterone receptor (PR) signaling pathway (AID 1346795; active = well fitted inhibition curve with a large enough effect in the signal ratio in the repeat runs, not every such curve was filed as active; the % refers to the signal ratio). Summed up: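 Inhibition of R5020-induced (1 nM final) beta-lactamase reporter signal in PR-UAS-bla HEK293T cells was scored by FRET fluorescence after overnight (16 hr) compound treatment.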
Assay [4] is described as follows: qHTS assay to identify small molecule antagonists of the progesterone receptor (PR) signaling pathway - cell viability counter screen (AID 1346798). Note: series mostly up to about 92 µM; nearly all actives have a fitted effect of over 50% in size. Summed up: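 ATP content as viability readout: CellTiter-Glo luminescence, 30 min room temperature, in PR-UAS-bla HEK293T cells after 16 hr compound/R5020 treatment at 37C and 5% CO2.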
(Quantitative high-throughput screening tests each substance at several concentrations.)

Assay [5] can be described thus: qHTS assay to identify small molecule antagonists of the TGF-beta/Smad signaling pathway - cell viability counter screen (AID 1346824). Note: nearly all actives have a fitted effect of over 50% in size. Summed up: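 Cytotoxicity counter-screen run in the same wells as the beta-lactamase Smad reporter read: CellTiter-Glo luminescence after 30 min at room temperature. HEK 293T SBE-bla cells had 5 hr compound exposure at 37 C with TGF-beta1 (0.25 ng/mL stock).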

The nature of assay [6]: qHTS assay to identify small molecule agonists of the TGF-beta/Smad signaling pathway - cell viability counter screen (AID 1346829). Note: top concentration of the series differs between compounds; nearly all actives have a fitted effect of over 45% in size. Summed up:
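Compound-treated SBE-bla HEK 293T cells (5 hr, 37 C) were assessed for viability with CellTiter-Glo in parallel with the reporter read.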

The nature of assay [7]: qHTS assay to identify small molecule agonists of the TGF-beta/Smad signaling pathway (AID 1346859; active = well fitted activation curve with a large enough effect in the signal ratio in the repeat runs, not every such curve was filed as active; the % refers to the signal ratio; note: series mostly up to about 77 µM). Summed up:
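Stable Smad binding element-beta-lactamase HEK 293T cells; 5 hr compound exposure at 37 C under 5% CO2; 2 hr room-temperature substrate step; fluorescence excited at 405 nm, collected at 460 nm and 530 nm.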

A short description of assay [8]: Caspase-3/7 induction in CHO-K1 cells by small molecules, qHTS assay (AID 1346980). Note: nearly all actives have a fitted effect of over 15% in size. Summed up: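 Luminescent Caspase-Glo 3/7 read (30min, room temperature) quantified apoptosis induction. Cells were wild-type CHO-K1, treated with compound for 17hr at 37 C and 5% CO2.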
Assay [9] is described as follows: Caspase-3/7 induction in HepG2 cells by small molecules, qHTS cell viability counter screen (AID 1346981). Note: series mostly up to about 92 µM; nearly all actives have a fitted effect of over 30% in size. Summed up: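 Steps: seed 2,000 HepG2 cells per well; incubate 5 hr at 37 C; pin-add compounds in DMSO; incubate 16 hr; add CellTiter-Fluor; after 1 hr at 37 C and 5% CO2, read fluorescence.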
The target of assay [10] is Nuclear receptor subfamily 1 group I member 2 (Homo sapiens) (UniProt O75469). Kind of assay: Human pregnane X receptor (PXR) small molecule agonists, qHTS assay (AID 1346982). Note: nearly all actives have a fitted effect of over 35% in size. Note: potency is the fitted concentration of half-maximal effect. Summed up:
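Agonist mode qHTS: PXR-Luc HepG2 cells plated 5 hr before DMSO-dissolved compounds were pinned in, cultured 24 hr at 37 C, 5% CO2; ONE-Glo luminescence readout.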

For assay [11], the target named is Nuclear receptor subfamily 1 group I member 2 (Rattus norvegicus) (UniProt Q9R1A7). The assay can be described thus: Rat pregnane X receptor (rPXR) activation by small molecules, qHTS assay (AID 1346983). Note: nearly all actives have a fitted effect of over 20% in size. The following applies: rPXR luciferase reporter cells, One-Glo luminescence, 24 h; max activation: stronger effect = higher value. Summed up: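 Luminescent readout (One-Glo luciferase, 30 min room temperature) followed 24 hr compound treatment at 37 C of rPXR cells plated 2,000 per well and preincubated 5hr; qHTS format with compounds delivered in DMSO.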
Sequence of Nuclear receptor subfamily 1 group I member 2 (Rattus norvegicus) (Q9R1A7 whole entry, looked up): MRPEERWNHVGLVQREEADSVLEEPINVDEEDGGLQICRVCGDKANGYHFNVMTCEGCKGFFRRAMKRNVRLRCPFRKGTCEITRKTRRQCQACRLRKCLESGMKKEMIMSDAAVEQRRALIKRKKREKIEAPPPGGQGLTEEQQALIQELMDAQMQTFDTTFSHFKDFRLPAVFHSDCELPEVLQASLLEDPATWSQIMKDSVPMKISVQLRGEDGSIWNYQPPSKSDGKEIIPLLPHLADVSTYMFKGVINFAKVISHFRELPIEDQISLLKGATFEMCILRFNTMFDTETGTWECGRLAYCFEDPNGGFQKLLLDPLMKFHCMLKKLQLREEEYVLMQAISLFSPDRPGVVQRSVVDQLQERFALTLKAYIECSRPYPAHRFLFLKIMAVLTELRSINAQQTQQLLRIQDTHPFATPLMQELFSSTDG

Assay [12] has as its target Nuclear receptor subfamily 1 group I member 2 (Homo sapiens) (UniProt O75469). Kind of assay: CYP3A4 induction through human pregnane X receptor (PXR) by small molecules, qHTS assay (AID 1346984). Note: nearly all actives have a fitted effect of over 40% in size. Summed up:
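Steps: seed DPX-2 cells, 5 hr at 37C; pin-transfer compounds; 24 hr at 37C; add Luciferin-IPA (3uM final), 3 hr at 37C; add One-Glo, 30 min RT; read luminescence.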

Assay [13] has the same target. The assay can be described thus: Human pregnane X receptor (PXR) activation by small molecules, qHTS assay (AID 1346985). Note: nearly all actives have a fitted effect of over 40% in size. Summed up:
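DPX-2 cells (HepG2 co-transfected with a PXR response element and a CYP3A4-promoter luciferase construct) were seeded at 2,000 per well, rested 5 hr at 37C, then exposed to DMSO-dissolved compounds for 24 hr. Activation was read as luciferase luminescence.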

Assay [14] has as its target Cytochrome P450 2D6 (Homo sapiens) (UniProt P10635). The assay can be described thus: Cytochrome P450 Family 2 Subfamily D Member 6 (CYP2D6) small molecule antagonists: luciferase reporter qHTS assay (AID 1671196). For activity change, negative = inhibition: series mostly up to about 120 µM. Note: nearly all actives have a fitted effect of over 50% in size. Note: potency is the fitted concentration of half-maximal effect. Summed up: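 P450-Glo format: CYP2D6 converts a proluciferin substrate to luciferin in an NADPH-driven reaction lasting 1 h at room temperature. Light output, proportional to CYP2D6 activity, reflects interference by test chemicals.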
Background: Reporter assays use an easily measured gene product as a stand-in for the process of interest.

A short description of assay [15]: Human pregnane X receptor (PXR) small molecule agonists, qHTS cell viability counter screen (AID 1346977). Note: nearly all actives have a fitted effect of over 50% in size. Summed up:
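Readout is CellTiter-Fluor fluorescence from PXR-Luc HepG2 cells. Plated cells rested 5hr, then were treated with compounds for 24hr at 37C and 5% CO2, with reagent present during the last hour.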

Assay [16] is described as follows: qHTS assay to identify small molecule agonists of the progesterone receptor (PR) signaling pathway - cell viability counter screen (AID 1346799; calls by dose curve; note: nearly all actives have a fitted effect of over 45% in size). Summed up: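 Cytotoxicity in PR-bla HEK293T cells: 16 h compound, 37C; CellTiter-Glo added post-FRET read; luminescence after 30 min RT.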
In assay [17] the target is Thyrotropin-releasing hormone receptor (Homo sapiens) (UniProt P34981). The assay can be described thus: qHTS assay to identify small molecule antagonists of the thyrotropin-releasing hormone receptor (TRHR) signaling pathway (AID 1346877; active = well fitted inhibition curve with a large enough effect in the repeat runs, not every such curve was filed as active; note: series mostly up to about 51 µM). Summed up:
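Cells (TRHR-HEK293) are plated and kept 18 h at 37 °C/5% CO2. A calcium-sensitive dye is added for 2 h, compound follows for 5 min at room temperature, and TRH is then given at 1 nM final.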

Assay [18] shares this target. The assay can be described thus: qHTS assay to identify small molecule agonists of the thyrotropin-releasing hormone receptor (TRHR) signaling pathway (AID 1346891; calls by dose curve;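 note: HEK293 cells expressing TRHR with calcium dye readout; series mostly up to about 58 µM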). Summed up: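 In 1536-format, 1500 TRHR-Hek293 cells per well grew 18 h, took up calcium dye for 2 h at 37 °C, received compound, and were read kinetically; 15-point titrations, triplicates.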
Assay [19] can be described thus: Caspase-3/7 induction in HepG2 cells by small molecules, qHTS assay (AID 1346978). Note: nearly all actives have a fitted effect of over 15% in size. Summed up:
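Caspase-3/7 induction was measured by Caspase-Glo 3/7 luminescence (30 min, room temperature) after a 17 hr compound exposure of wild-type HepG2 cells seeded at 2,000 per well and pre-incubated 5 hr.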

A short description of assay [20]: Caspase-3/7 induction in CHO-K1 cells by small molecules, qHTS cell viability counter screen (AID 1346979). Note: nearly all actives have a fitted effect of over 35% in size. Summed up:
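To flag cytotoxic compounds, treated CHO-K1 wild-type cells were given CellTiter-Fluor at 16hr and read fluorescently after 1hr at 37C; the caspase-3/7 luminescence was measured in these same wells.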

Values without a mark were called inactive. Results filed as inconclusive are left out. Calls of active or inactive are those of the source. Unless noted, calls come from the whole dose curve; as a rule, active = well fitted curve in the direction sought with a large enough effect in the repeat runs; inconclusive = weak or mixed curves; inactive = no such curve, though single readings can be large; an effect the other way counts as inactive or inconclusive.
% is set by controls: 0 for no effect and ±100 for the full control effect.

Sequence of Progesterone receptor (Homo sapiens) (P06401 whole entry, looked up): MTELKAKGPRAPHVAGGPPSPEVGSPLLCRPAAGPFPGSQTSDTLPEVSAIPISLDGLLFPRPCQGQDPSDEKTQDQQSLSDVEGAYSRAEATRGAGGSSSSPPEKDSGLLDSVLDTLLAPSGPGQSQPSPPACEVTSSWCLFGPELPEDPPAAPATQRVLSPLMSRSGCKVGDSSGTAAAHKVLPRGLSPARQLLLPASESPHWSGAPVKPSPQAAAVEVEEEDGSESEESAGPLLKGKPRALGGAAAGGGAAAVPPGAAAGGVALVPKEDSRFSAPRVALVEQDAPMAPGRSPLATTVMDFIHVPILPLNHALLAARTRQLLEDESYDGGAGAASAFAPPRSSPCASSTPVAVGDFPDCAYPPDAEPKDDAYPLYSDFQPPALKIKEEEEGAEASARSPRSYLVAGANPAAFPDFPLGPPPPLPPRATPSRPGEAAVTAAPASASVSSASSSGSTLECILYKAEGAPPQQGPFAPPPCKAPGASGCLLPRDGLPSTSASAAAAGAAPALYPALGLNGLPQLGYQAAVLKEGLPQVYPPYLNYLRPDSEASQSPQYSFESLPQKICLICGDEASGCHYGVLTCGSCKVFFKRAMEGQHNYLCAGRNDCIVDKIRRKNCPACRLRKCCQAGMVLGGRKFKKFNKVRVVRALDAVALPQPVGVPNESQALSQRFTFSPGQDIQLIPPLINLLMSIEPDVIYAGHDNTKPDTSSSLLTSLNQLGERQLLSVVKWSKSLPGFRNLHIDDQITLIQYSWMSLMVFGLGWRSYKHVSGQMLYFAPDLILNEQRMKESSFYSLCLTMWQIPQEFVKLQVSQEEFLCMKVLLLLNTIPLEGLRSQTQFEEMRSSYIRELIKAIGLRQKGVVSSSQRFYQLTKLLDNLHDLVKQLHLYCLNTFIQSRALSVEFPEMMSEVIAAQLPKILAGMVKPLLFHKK
Sequence of Thyrotropin-releasing hormone receptor (Homo sapiens) (P34981 whole entry, looked up): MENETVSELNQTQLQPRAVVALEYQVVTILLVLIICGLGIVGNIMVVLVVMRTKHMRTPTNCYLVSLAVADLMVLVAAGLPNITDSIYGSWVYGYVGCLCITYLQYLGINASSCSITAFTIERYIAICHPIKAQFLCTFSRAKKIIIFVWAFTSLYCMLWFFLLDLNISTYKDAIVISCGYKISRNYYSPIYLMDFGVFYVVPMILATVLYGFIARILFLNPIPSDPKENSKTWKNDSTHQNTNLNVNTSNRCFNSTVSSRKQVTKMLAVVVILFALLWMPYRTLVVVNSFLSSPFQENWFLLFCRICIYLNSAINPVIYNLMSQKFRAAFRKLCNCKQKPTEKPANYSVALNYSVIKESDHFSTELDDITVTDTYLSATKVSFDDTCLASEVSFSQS
Sequence of Cytochrome P450 2D6 (Homo sapiens) (P10635 whole entry, looked up): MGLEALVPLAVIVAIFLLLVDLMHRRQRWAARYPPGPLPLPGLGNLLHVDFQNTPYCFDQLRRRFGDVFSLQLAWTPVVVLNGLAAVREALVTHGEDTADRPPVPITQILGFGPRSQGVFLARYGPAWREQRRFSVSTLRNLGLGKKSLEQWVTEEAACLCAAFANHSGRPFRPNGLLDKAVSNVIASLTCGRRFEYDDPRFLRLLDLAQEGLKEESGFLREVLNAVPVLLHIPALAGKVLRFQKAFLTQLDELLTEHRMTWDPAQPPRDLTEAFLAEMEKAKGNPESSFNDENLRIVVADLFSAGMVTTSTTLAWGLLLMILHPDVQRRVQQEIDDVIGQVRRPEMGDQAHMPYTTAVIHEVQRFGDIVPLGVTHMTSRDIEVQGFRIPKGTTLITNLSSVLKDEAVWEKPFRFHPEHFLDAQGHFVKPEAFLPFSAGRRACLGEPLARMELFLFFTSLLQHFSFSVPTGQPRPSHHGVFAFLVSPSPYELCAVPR
Sequence of Nuclear receptor subfamily 1 group I member 2 (Homo sapiens) (O75469 whole entry, looked up): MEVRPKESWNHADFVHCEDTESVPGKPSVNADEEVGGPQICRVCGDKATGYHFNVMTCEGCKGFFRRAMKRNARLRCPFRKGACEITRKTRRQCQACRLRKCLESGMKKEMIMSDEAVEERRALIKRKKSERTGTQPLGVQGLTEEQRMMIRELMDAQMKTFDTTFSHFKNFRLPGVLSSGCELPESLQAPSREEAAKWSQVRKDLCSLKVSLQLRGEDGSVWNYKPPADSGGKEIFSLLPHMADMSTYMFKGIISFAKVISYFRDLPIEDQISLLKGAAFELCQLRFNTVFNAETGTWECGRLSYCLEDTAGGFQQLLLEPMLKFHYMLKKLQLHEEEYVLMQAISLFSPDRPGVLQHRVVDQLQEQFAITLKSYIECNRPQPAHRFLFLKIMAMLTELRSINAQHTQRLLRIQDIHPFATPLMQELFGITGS

Consider `CC(Cc1cccc(C(F)(F)F)c1)NCCOC(=O)c1ccccc1` (stereo not drawn), for which the Potency result in assay [1], in assay [3], in assay [4], in assay [5], in assay [6] and in assay [8] was “inactive” each time. In addition, the Potency result in [9], in [10], in assay [12] and in assay [13] was “inactive” throughout. The result in assay [2] and in assay [7] was inactive. Moreover, the max activation in assay [11] was -0.287%. The Potency in assay [14] was 97.7 nM (active).
`Nc1nc(N)c(-c2ccccc2)s1`: the Potency entry in assay [1], in [3], in assay [4], in assay [5], in [6] and in [15] was “inactive” in each case. Further, the Potency entry in assay [8], in assay [10], in assay [12], in assay [13] and in [14] was “inactive” in each case. For the same compound, the compound was called inactive in assay [2] and in assay [7]. Further, the max activation in assay [11] is -3.93%.
For `O=C(NS(=O)(=O)/C=C/c1cccs1)c1ccc(F)cc1Br`, the Potency result in [1], in [3], in assay [4], in assay [16], in [5] and in assay [18] was “inactive” throughout. In addition, the Potency result in assay [15], in [20], in assay [8] and in assay [14] was “inactive” throughout. In addition, the call in assay [2], in [7], in [17] and in assay [19] was inactive. Further, the Potency in assay [10] is 30600 nM (active).
`C=CC(=O)OCCOC(=O)CCC(=O)O`: the Potency entry in assay [1], in assay [3], in assay [4], in assay [16], in assay [5] and in [18] was “inactive” each time. The Potency entry in assay [15], in assay [20], in assay [8], in [10] and in assay [14] was “inactive” in each case. For the same compound, the outcome in assay [2], in assay [7], in assay [17] and in assay [19] was inactive.
For the compound `Cc1cc(NC(=O)C(=O)O)cc(C)c1Oc1ccc(O)c2c1CCC2`, the Potency entry in [1], in [3], in assay [4], in assay [5], in assay [6] and in [18] was “inactive” in each case. Moreover, the Potency entry in [15], in assay [20], in [8], in assay [9] and in assay [10] was “inactive” in each case. Also, the compound was called inactive in assay [2], in assay [7], in [17] and in [19].
Take `CC(=O)OCCc1ccccc1`: the Potency result in [1], in assay [3], in assay [4], in assay [16], in assay [5] and in assay [18] was “inactive” each time. Further, the Potency result in assay [15], in assay [20], in assay [8], in [9], in [10] and in assay [14] was “inactive” each time. In addition, the compound was called inactive in assay [2], in [7], in assay [17] and in [19].
As to `CCCCCCCCCCCCCCCCCBr`, the activity change, negative = cytotoxicity in assay [1] is 0.889% [at 19 µM]; in [4], -0.341% [at 18.9 µM]; in assay [15], 1.63% [at 19 µM]; in [20], 6.07% [at 19 µM]; in [9], 2.8% [at 19 µM]. Also, the activation in assay [2] was -0.0997% [at 19 µM]; in assay [7], 2.19% [at 15.8 µM]; in assay [18] it was -0.232% [at 11.8 µM]; in assay [10] it was 1.46% [at 19 µM]. Also, the activity change, negative = inhibition in assay [3] is 0.192% [at 18.9 µM]; in assay [14], -1.15% [at 23.6 µM]. Further, the viability change, negative = cytotoxic in assay [5] is 1.56% [at 15.8 µM]. Further, the activity, negative = inhibition in assay [17] is -2.78% [at 10.5 µM]. Further, the caspase activation in [19] is 0.0731% [at 19 µM]. Besides, the caspase-3/7 activation in assay [8] was -0.258% [at 19 µM].
Turning to `O=C(O)[C@@H]1[C@H]2C[C@H]3c4[nH]c5ccccc5c4CCN3C[C@@H]2CC[C@@H]1O`, the Potency entry in assay [1], in [3], in assay [4], in [5], in assay [6] and in [18] was “inactive” each time. The Potency result in assay [15], in assay [20], in [8], in [9], in [10] and in assay [12] was “inactive” in each case. Also, in [13], the Potency entry is “inactive”. The compound was called inactive in [2], in assay [7], in [17] and in [19]. In addition, the max activation in [11] is -0.311%. Besides, in assay [14], the Potency is 1550 nM (active).

The values are drawn from PubChem BioAssay (Tox21).
